# Results taken from publication PMC6792352, “Limited Chemical Structural Diversity Found to Modulate Thyroid Hormone Receptor in the Tox21 Chemical Library” (Environmental Health Perspectives, 2019).
# Structures can show the parent of a compound that is named as a salt.
# System: thyroid hormone receptor (endogenous TRα and TRβ)
# Design: species or system GH3-TRE-Luc (rat pituitary); GH3-TRE-Luc luciferase reporter, antagonist mode against 1 nM T3, loss of signal, qHTS
# Conditions: read-out: Average AC50 (uM) GH3-TRE-Antag; 24 h; antagonist
row,SMILES,AC50
1,CN1C(=S)CN=C(c2ccccc2)c2cc(Cl)ccc21 [Sulazepam],43.6 µM
2,CC[C@H]1C[C@H]2[C@@H]3CCC4=CC(=O)CC[C@@H]4[C@H]3CC[C@]2(C)[C@H]1O [Oxendolone],21.2 µM
3,Cc1cc2c3c(c1)C(c1ccccc1)=N[C@@H](NC(=O)c1ccncc1)C(=O)N3CC2 [CI-1018],27.4 µM
4,Cc1ncc2n1-c1ccc(Cl)cc1C(c1ccccc1F)=NC2 [Midazolam hydrochloride],32.8 µM
5,O=c1oc2ccccc2c(O)c1C(CC(O)c1ccc(-c2ccc(Br)cc2)cc1)c1ccccc1 (stereo not drawn) [Bromadiolone],44.3 µM
6,Cc1nnc2n1-c1ccc(Cl)cc1C(c1ccccc1)=NC2 [Alprazolam],41.3 µM
7,CCCCCCCCC(=O)NCc1ccc(O)c(OC)c1 [Nonivamide],> 50 µM
8,Cl[Si](Cl)(c1ccccc1)c1ccccc1 [Dichlorodiphenylsilane],76.3 µM
9,CN1C(=O)C(O)N=C(c2ccccc2)c2cc(Cl)ccc21 (stereo not drawn) [Temazepam],> 50 µM
